# Most compounds without a hit are left out; they make up all but 9.8% or so of the library.
# HttQ103 aggreg: inhibitors of mutant huntingtin aggregate formation in PC12 cells. PC12 HttQ103-GFP aggregates, Acumen cytometry, 40 h. Potency, µM (doses to about 46.1 µM), without a hit: top-dose activity change, negative = inhibition, actives largely listed as inhibitors. actives 1.1% (n = 220,000); active means well fitted curve in the direction sought with a large enough effect; inconclusive means small, poorly fitted or top-dose-only effect, or another doubt; inactive means no such curve, though single readings can be large; an effect the other way counts as inactive or inconclusive; further: potency means the concentration at half of the fitted maximal effect; on the % scale 0 is the no-effect control and ±100 the full control effect; nearly all actives have a fitted effect of over 60% in size
#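 PC12/HTTQ103-GFP, ecdysone-inducible; teb 100 nM; cpd qHTS titration; GFP aggregates read on laser cytometer, Ex 488/Em 500-530 nm.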
# ALDH1A1 block: inhibitors of human aldehyde dehydrogenase 1A1. P00352. Purified ALDH1A1, NADH fluorescence, propionaldehyde substrate. Potency, µM (doses to about 75.3 µM), without a hit: at the highest dose activity, negative = inhibition, actives largely listed as inhibitors. actives 7.3% (n = 220,000). AID 1030;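 further: potency means the concentration at half of the fitted maximal effect; plate controls were no enzyme wells and a reference inhibitor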
# HPGD block: blocks human HPGD enzyme activity | P15428 | AID 894 | Potency, µM, for the others: at the top dose activity change, negative = inhibition, usual class: inhibitors | actives 4.3% (n = 150,000) | purified HPGD, NADH fluorescence kinetic, PGE2 substrate; further: potency means the concentration at half of the fitted maximal effect; on the % scale 0 is the no-effect control and ±100 the full control effect
# Target sequence (P15428 whole entry, looked up): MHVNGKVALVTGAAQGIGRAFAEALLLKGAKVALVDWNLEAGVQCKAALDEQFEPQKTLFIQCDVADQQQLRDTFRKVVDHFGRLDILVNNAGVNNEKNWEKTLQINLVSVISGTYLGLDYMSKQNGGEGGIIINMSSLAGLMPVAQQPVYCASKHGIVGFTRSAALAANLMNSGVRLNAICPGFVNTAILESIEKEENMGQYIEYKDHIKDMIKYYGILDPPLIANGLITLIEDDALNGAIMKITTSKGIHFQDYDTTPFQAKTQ
#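 NADH formation kinetics: reaction with 30 uM PGE2 and 1 mM NAD+ (final), 20 nM enzyme, Tris-HCl pH 8 with Tween 20, after 15 min compound preincubation at room temperature. Fluorescence change, last versus first of five reads.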
# KDM4E inh: blocks human JMJD2E demethylase activity; B2RXH2; JMJD2E catalytic domain, FDH-coupled NADH fluorescence (FDH is formaldehyde dehydrogenase); Potency, µM (top dose mostly 57.1 µM), for inactives: at the highest dose activity change, negative = inhibition, most hits filed as inhibitors; actives 1.6% (n = 230,000); AID 2147;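 further: potency means the concentration at half of the fitted maximal effect; 0% = wells with enzyme and -100% = buffer wells without enzyme; nearly all actives have a fitted effect of over 50% in size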
# Target sequence (B2RXH2 1-337 limits assumed): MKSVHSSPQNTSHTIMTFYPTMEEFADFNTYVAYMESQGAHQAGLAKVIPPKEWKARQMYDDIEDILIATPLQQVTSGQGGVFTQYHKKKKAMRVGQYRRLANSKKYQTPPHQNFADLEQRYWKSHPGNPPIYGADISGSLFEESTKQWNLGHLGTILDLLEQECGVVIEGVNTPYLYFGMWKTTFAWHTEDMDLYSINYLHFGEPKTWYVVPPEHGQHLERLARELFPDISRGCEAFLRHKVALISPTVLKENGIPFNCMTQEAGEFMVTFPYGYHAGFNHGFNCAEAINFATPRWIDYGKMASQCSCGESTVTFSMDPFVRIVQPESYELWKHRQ
# HTT cytoprotect: cytoprotection in Huntington HTT-Q103 PC12 cell model | PC12 HTT-Q103 induced, cytoprotection, ATP luminescence, 40 h | Potency, µM (highest dose often 56.4 µM), without a hit: cytoprotection (ATP increase), hits mostly activators | actives 0.14% (n = 230,000); active means well fitted curve in the direction sought with a large enough effect; inconclusive means small, poorly fitted or top-dose-only effect, or another doubt; inactive means no such curve, though single readings can be large; an effect the other way counts as inactive or inconclusive; further: potency means the concentration at half of the fitted maximal effect; % of control where 0% means no effect; nearly all actives have a fitted effect of over 45% in size
#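 Cells were plated at 1500 per well in phenol red-free DMEM with 5% equine and 5% calf serum. Tebufenozide (100 nM final) and compounds were added, then ATPlite reagent, and luminescence was read.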
# CBFb-RUNX1 inh: CBF-beta/RUNX1 interaction disruption. Q01196+Q13951. AlphaScreen CBFb-His/RUNX1-biotin binding, biochemical. Potency, µM (top dose mostly 59.8 µM), inactives show at the top dose activity, negative = inhibition, actives largely listed as inhibitors. 230,000 tested, under 10 active; active means well fitted curve in the direction sought with a large enough effect; inconclusive means small, poorly fitted or top-dose-only effect, or another doubt; inactive means no such curve, though single readings can be large; an effect the other way counts as inactive or inconclusive; further: % of control where 0% means no effect
#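 His-tagged CBF-beta and biotinylated RUNX1 (30 nM each) were premixed 20 min at room temperature, exposed to compound for 15 min, then given nickel-chelate and streptavidin AlphaScreen beads (50 ng each). After 90 min, AlphaScreen signal was read.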
# The depositor's hits bear a star; ? = inconclusive; . = no result shown; [ ] = another dose, or the depositor's remark. Unless noted, the call rests on the fitted dose curve; in most records, active means well fitted inhibition curve with a large enough effect (not every such curve was filed as active); inconclusive means small, poorly fitted or top-dose-only effect, or another doubt; inactive means no such curve, though single readings can be large or run the other way.
SMILES,HttQ103 aggreg,ALDH1A1 block,HPGD block,KDM4E inh,HTT cytoprotect,CBFb-RUNX1 inh
COCc1cc(C)nc(OCC(=O)N/N=C/c2ccccc2O)c1C#N,11.2µM*,2.5%,.,25.1µM*,-101.9%,-4.3%
O=C(c1noc2c1CCc1ccccc1-2)N1CCOCC1,7.1%,-13.7%,-22.6%,4.3%,3.5%[10 µM],8.3%
NNC(=O)CCc1nc2ccc(O)cc2[nH]1,-11.6%,-2.0%,.,30.3%,-4.1%,-4.5%
CC[C@H](C)C(N)C(=O)O (stereo partly specified),.,.,.,.,.,27.2%
CC(=O)c1c(C)[nH]c(C(=O)N2CCN(C(=O)c3ccco3)CC2)c1C,4.4%,-4.0%,-9.8%,8.8%,-14.0%[10 µM],0.3%
Cc1cc(C)nc(/N=c2/ssnc2Cl)c1,?,3.98µM*,12.6µM*,-0.3%,-9.4%[10 µM],-2.2%
CN1CCN(c2nc(NCc3ccco3)nc(N)c2[N+](=O)[O-])CC1,2.5%[9.22 µM],.,.,-2.5%,3.7%[10 µM],5.8%
Oc1ccc(/C=N/n2cnn(Cc3ccccc3Cl)c2=S)c(O)c1,6.9%,20µM*,20µM*,-12.2%,-7.1%[10 µM],-13.2%
O=C(Nc1nnc(Cc2ccccc2)s1)c1ccco1,-3.3%,-8.1%,-11.6%,2.5%,-6.6%,0.3%
CC1CN(C(=O)COC(=O)c2c(Cl)cccc2Cl)CC(C)O1 (stereo unspecified),8.9%,-1.1%,.,6.1%,-23.6%,-14.1%
CC1=C(C(=O)O)N2C(=O)[C@@H](NC(=O)[C@@H](N)C3=CCC=CC3)[C@@H]2SC1,.,.,.,.,5.2%[1.9 µM],.
Cc1ccc(/C=c2/sc3n(c2=O)CCCN=3)o1,14.2%,3.55µM*,-26.9%,?,7.4%[10 µM],-20.7%
COc1ccc(C2N(c3ccccn3)C(=O)C3CCCN32)c(OC)c1 (stereo unspecified),-8.0%,-11.4%,-5.3%,9.1%,-3.2%,0.9%
CCCCc1ccc(-c2csc(/C(C#N)=C\c3ccc(C)o3)n2)cc1,6.6%,6.9%,-15.3%,-28.1%,-11.3%,-8.6%
CCN(CC)S(=O)(=O)c1ccc(C)c(NC(=O)COC(=O)[C@@H]2CCCN2C(=O)c2cccs2)c1,17.7%,?,.,3.9%,-13.0%,10.9%
Cc1cc(C)c(-c2csc(NC(=O)c3n[nH]c(=O)c4ccccc34)n2)c(C)c1,-17.9%,9.8%,-5.9%,10.8%,1.4%[10 µM],5.4%
Cc1ccc(N=c2ssnc2Cl)cc1,12.4%,2.24µM*,2.82µM*,11.2µM*,-3.3%,-19.7%
N#Cc1c(-c2ccco2)c2c([nH]c1=S)CCCC2,12.6%,20µM*,15.8µM*,-25.6%,-8.8%[10 µM],0.8%
CCOc1cc(CNc2ccc(N(C)C)cc2)cc(Br)c1OCC(=O)NC(C)(C)C,-18.8%,3.16µM*,-24.0%,?,14.9%[10 µM],-18.3%
O=C1c2cccnc2C(Nc2ccc(Cl)cc2)N1Cc1cccs1 (stereo unspecified),-6.4%,4.47µM*,.,0.9%,-2.2%,0.1%
COC(=O)c1cc2occc2n1Cc1c(F)cccc1Cl,11.6%,12.6µM*,-27.6%,-1.6%,-12.5%,11.8%
CCOC(=O)CS(=O)(=O)c1nc(-c2ccccc2)cc(C(F)(F)F)n1,-24.4%[9.22 µM],-1.4%,14.1µM*,-13.9%,?,11.2%
CCN(Cc1ccccc1)C(=O)/C=C/c1ccccc1[N+](=O)[O-],8.6%,?,.,4.1%,2.8%,-8.6%
CCOC(=O)c1cc(C)[nH]c(=S)c1C#N,18.7%,20µM*,-13.6%,17.8µM*,-13.5%,-2.6%
CCOC(=O)N1CCN(C(=S)NC)CC1,1.6%,5.2%,-11.5%,-3.1%,-22.4%,0.5%
SMILES,HttQ103 aggreg,ALDH1A1 block,HPGD block,KDM4E inh,HTT cytoprotect,CBFb-RUNX1 inh
CCOC(=O)Cc1csc(NC(=O)CSc2nc3sc(C(=O)O)c(C)c3c(=O)[nH]2)n1,-11.6%,-7.2%,?,-6.6%,4.6%,9.1%
COC(=O)c1sc(NC(=O)CSc2nncs2)c(C(=O)OC)c1C,-28.8%,?,2.82µM*,?,-5.3%,1.1%
COc1ccc(-c2nnc3ccc(SC)nn23)cc1,?,?,31.6µM*,-0.3%,-21.7%,5.7%
CC(CCc1ccccc1)NCC#N (stereo unspecified),28.0%[9.22 µM],.,.,8.3%,18.9%[10 µM],13.5%
CCCC(NC(=O)CCl)c1ccccc1 (stereo unspecified),7.1%,2.1%,.,-5.8%,13.2%[10 µM],-2.8%
CCOc1ccc(C(=O)N2CCCC2)cc1,-17.5%,-1.3%,7.94µM*,?,17.2%[10 µM],5.7%
Cc1ccc2nc(-c3ccc(NC(=O)COC(=O)c4ccc(=O)[nH]c4)cc3)sc2c1,1.6%,3.55µM*,?,6.4%,-27.7%[0.074 µM],-2.2%
CCOC(=O)N1CCC(NC(=O)c2ccc(CS(=O)(=O)c3ccc(OC)cc3)o2)CC1,10.5%,?,-6.9%,-0.4%,4.3%,2.6%
COCc1c(C(=O)NC2CCCCCC2)oc2ccccc12,?,11.2µM*,.,-9.0%,-57.1%,7.3%
N#Cc1cccc(NC(=O)N2CCC(c3nc4c(nnn4Cc4cccc(Cl)c4)c(=O)[nH]3)CC2)c1,0.6%,-2.2%,10µM*,0.1%,-11.3%,-2.7%
CC(=O)N1N=C(c2ccccc2OC(=O)/C=C/c2ccccc2)CC1c1ccccc1 (stereo unspecified),4.1%[9.22 µM],.,.,-5.4%,5.1%[10 µM],-1.5%
CCOc1ccc(N2C(=O)/C(=C/c3cccs3)N(CC(=O)OC)C2=S)cc1,-3.9%,9.8%,-3.8%,3.9%,-13.4%,-1.6%
CCOC(=O)c1ccc(-n2c(O)c(/C=N/NC(=O)C3COc4ccccc4O3)c3ccccc3c2=O)cc1 (stereo unspecified),17.8µM*,-15.2%,?,25.1µM*,7.4%[1.9 µM],?
Cc1ccc(C(=O)Oc2ccc(C(=O)COC(=O)C3CC(=O)N(Cc4ccco4)C3)cc2)cc1 (stereo unspecified),10.1%,25.1µM*,?,6.9%,13.1%[10 µM],?
COCCOC(=O)C1=C(C)NC(=S)NC1/C=C/c1ccccc1 (stereo unspecified),-0.8%,0.794µM*,-14.7%,-7.4%,10.4%[10 µM],10.9%
Brc1c(CSc2nnc(-c3ccco3)o2)nc2ccccn12,-25.4%,?,7.94µM*,2.1%,-28.1%,-4.5%
CN(C)c1ccnc2sc(C(=O)c3ccc(Br)cc3)c(N)c12,6.2%,?,.,1.6%,-40.0%,-2.2%
O=C1[C@@H]2C(c3cccnc3)=NO[C@@H]2C(=O)N1c1ccc2ccccc2c1,-0.3%[9.22 µM],1.58µM*,.,-15.7%,7.9%[10 µM],-1.6%
O=C1C2=CC[C@H]3C(=O)N(C[C@@H]4CCCO4)C(=O)[C@@H]3[C@@H]2[C@H](O)[C@@H]2O[C@H]12,.,?,.,.,1.41µM*,-1.6%[13.1 µM]
